For twelve molecules, Potency and z-score results are on record in PubChem BioAssay (NCATS).

The nature of the assay: qHTS for identification of novel therapeutic agents for treatment of microphthalmiaassociated transcription factor (MiT) renal cell carcinoma (RCC) (AID 1963991). The settings on record: CellTiter-Glo, 48 h; for Potency: active = Z-AUC below -0.8 in all three lines; for z-score: stronger effect = lower value. An excerpt:
PI: Marston Linehan Ph.D.
Urologic Oncology Branch, Center for Cancer Research (CCR)
National Cancer Institute (NCI), National Institute of Health (NIH), Bethesda, Maryland
MiT-Renal Cell Carcinoma (RCC) is characterized by genomic translocations involving microphthalmia-associated transcription factor (MiT) family members TFE3, TFEB, or MITF. MiT-RCC represents a specific subtype of sporadic RCC that is predominantly seen in young patients and can present with heterogeneous histological features making diagnosis challenging. Moreover, the disease biology of this aggressive cancer is poorly understood and there is no accepted standard of care therapy for patients with advanced disease. Tumor-derived cell lines have been established from human TFE3-RCC providing useful models for preclinical studies. TFE3-RCC tumor derived cell lines and their tissues of origin were characterized by IHC and gene expression analyses. An unbiased high-throughput drug screen was performed to identify novel therapeutic agents for treatment of MiT-RCC. Potential therapeutic candidates were validated in in vitro and in vivo preclinical studies. Mechanistic assays were conducted to confirm the on-target effects of drugs. The results of a high-throughput small molecule drug screen utilizing three TFE3-RCC tumor-derived cell lines identified five classes of agents with potential pharmacological efficacy, including inhibitors of phosphoinositide-3-kinase (PI3K) and mechanistic target of rapamycin (mTOR), and several additional agents, including the transcription inhibitor Mithramycin A. Upregulation of the cell surface marker GPNMB, a specific MiT transcriptional target, was confirmed in TFE3-RCC and evaluated as a therapeutic target using the GPNMB-targeted antibody-drug conjugate CDX-011. […] The results of the high-throughput drug screen and validation studies in TFE3-RCC tumor-derived cell lines have provided in vitro and in vivo preclinical data supporting the efficacy of the PI3K/mTOR inhibitor.
SEQUENCE No. (e.g., 1, 2, 3, etc.); […] (e.g., Cells, Incubation, Reagent, etc.); VALUE; DESCRIPTION.
1; Cells; 3 uL; white, solid-bottom Grenier assay plate.
2; Compounds; 23 nL; Kalypsis pin-tool (Wako USA).
3; Incubation; 48 hr; 37 C, 5% CO2, 95% humidity.
4; Reagent; 3 uL; CellTiter-Glo reagent (Promega).
5; Incubation; 15 min; room temperature.
6; Detection; Luminescence; ViewLux plate reader (PerkinElmer).
NOTES (numbers refer to Sequence numbers above)
1. Quantitative high-throughput screening (qHTS) of 1912 pharmacologically defined small molecule compounds was conducted on three TFE3-fusion cell lines bearing three different fusion partners (UOK109, UOK124, UOK145). Briefly, 500 cells in complete growth media were plated into white, solid-bottom, 1536-well tissue culture treated plates (Grenier Cat. 789173-F) using a Multidrop Combi cassette dispenser.
2. Twenty-three nanoliter of 1912 pharmacologically defined small molecule compounds of the NCATS Mechanism Interrogation PlatE (MIPE) version 4.0 were added to each assay plate using a Pintool Dispenser (Wako) equipped with 1536 pin head.
3. Plates were covered with stainless steel gasketed lids and incubated for 48 hours at standard cell culture conditions.
4. Viability was assessed by adding 3uL of CellTiter-Glo detection reagent (Promega).
5. Plates were covered with gasket lids and incubated for 15 minutes at room temperature.
6. Luminescence was measured on a ViewLux plate reader (PerkinElmer). Post-screen data processing used DMSO controls as 100% viability and empty wells as 0% viability and dose response curve fitting was done for all 11 concentrations for each compound.

[1] abbreviates: TFE3-RCC UOK109 viability, measured here: UOK109 Z-AUC.
Setting [2] is: TFE3-RCC viability, measured here: UOK124 Z-AUC.
[3] abbreviates: TFE3-RCC viability, measured here: UOK145 Z-AUC.

Each structure is given as a SMILES string. Records with an inconclusive call do not appear. Active and inactive are the calls of the source.
Potency is the fitted concentration of half-maximal effect.

On to `C=CC(=O)Nc1ccc2ncnc(Nc3ccc(OCc4cccc(F)c4)c(Cl)c3)c2c1`, for which the Potency (TFE3-RCC UOK109 viability) is 0.59 µM (active). The z-score reads like this: under setting [1], -2.47; under setting [2], -3.02; under setting [3], -1.72.
Regarding `COc1ccc(C=Cc2cc(OC)c(OC)c(OC)c2)cc1NC(=O)[C@H](N)CO`, for the setting “TFE3-RCC UOK109 viability”, the Potency was 0.0105 µM (active). The molecule further showed a z-score under setting [1] of -2.33, a z-score under setting [2] of -3.86 and a z-score under setting [3] of -1.55.
`COC[C@H](NC(=O)c1cnc(C)s1)C(=O)N[C@@H](COC)C(=O)N[C@@H](Cc1ccccc1)C(=O)[C@@]1(C)CO1`: under “TFE3-RCC UOK109 viability”, the Potency was 3.72 µM (active). Further, the z-score reads like this: under setting [1], -1.27; under setting [2], -0.856; under setting [3], -2.57.
Consider `Cc1cc(Nc2ncc3c(n2)N(C)C(=O)N(c2cc(NC(=O)c4cccc(C(F)(F)F)c4)ccc2C)C3)n(C)n1`, for which the Potency (TFE3-RCC UOK109 viability) is 0.264 µM (active). This molecule showed a z-score under setting [1] of -1.56, a z-score under setting [2] of -1.08 and a z-score under setting [3] of -2.15.
In the case of `O=C(C=Cc1ccc(CN(CCO)CCc2c[nH]c3ccccc23)cc1)NO`, the Potency (TFE3-RCC UOK109 viability) is 0.59 µM (active). The z-score is, setting by setting: under setting [1], -1.47; under setting [2], -3.24; under setting [3], -1.37.
As for `CC(=O)N1CCN(c2ccc(OCc3nn(C)c(C)c3-c3cccc4c(CCCOc5cccc6ccccc56)c(C(=O)O)n(Cc5cccnc5)c34)cc2)CC1`, the Potency (TFE3-RCC UOK109 viability) is 0.935 µM (active). Besides, the z-score was -1.06 under setting [1], -1.35 under setting [2] and -1.45 under setting [3].
Take `COC(=O)[C@H](CCCN=C(N)N)NS(=O)(=O)c1ccc(C)cc1`: the z-score runs as follows: under setting [1], 0.843; under setting [2], 0.187; under setting [3], 0.701.
For `O=C1c2cccc(O)c2C(=O)c2c(O)cc(CO)cc21`, the z-score amounted to 0.181 under setting [1], 0.143 under setting [2] and 0.0189 under setting [3].
Turning to `CCCc1nc(C(C)(C)O)c(C(=O)O)n1Cc1ccc(-c2ccccc2-c2nn[nH]n2)cc1`, the z-score came to 1.09 under setting [1], 0.526 under setting [2] and 0.646 under setting [3].
On to `CC(=O)OCC(=O)[C@@]1(O)CC[C@H]2[C@@H]3CCC4=CC(=O)CC[C@]4(C)[C@@H]3C(=O)C[C@@]21C`, for which the z-score under setting [1] is -0.147, the z-score under setting [2] came out at 0.413 and the z-score under setting [3] came out at 0.581.
Taken in the same sequence, the figures for `O=C(CN1C(=O)C2(CCCC2)NC[C@H]1c1cc(F)cc(F)c1)Nc1ccc2c(c1)C[C@@]1(C2)C(=O)Nc2ncccc21` were 1.1, 0.765 and 1.18.
Regarding `Cc1cncc2cccc(S(=O)(=O)N3CCCN(C(=O)CN)C[C@@H]3C)c12`, the z-score was found to be 1.38 under setting [1], 0.196 under setting [2] and 0.7 under setting [3].
